Measured potencies and affinities stand elsewhere.
Key:
Klebsiella pneumoniae = conditions: Concentration 32 ug.mL-1; ASSAY_TEST Inhibition of Bacterial Growth; detection method Absorption (OD600); MEDIA CAMHB; plate type 384well; NBS; CORNING #3640; time 18 hr
Candida albicans = conditions: 32 ug/mL
Cryptococcus neoformans = conditions: Concentration 32 ug.mL-1; ASSAY_TEST Inhibition of Fungal Growth; detection method Resazurin; Absorption (OD600-OD570); plate type 384well; NBS; CORNING #3640

SMILES | Inhibition (Klebsiella pneumoniae) [%] | Inhibition (Candida albicans) [%] | Inhibition (Cryptococcus neoformans) [%]
C#CCNc1nc(NCC#C)c(C#N)cc1C#N | -4.98 | 3.76 | 23.66
CCOC(=O)c1c(C)[nH]c2ccc(OC)cc12 | 6.33 | 1.53 | -2.15
CC#CCN(Cc1ccccc1)c1nc(N)c(C#N)cc1C#N | -9.03 | 3.48 | -21.6
CCOc1nc2nc(C)c(C=C3CCN(Cc4ccccc4)CC3)cc2c(-c2ccccc2)c1C#N | 20.16 | 2.44 | -63.91
O=C1NC(=S)N/C1=C\c1ccccc1 | 18.56 | 0.81 | -1.21
COc1cc(C2c3c(nc4c(c3N)CCCC4)Oc3ccc4ccccc4c32)cc(OC)c1OC (centres undefined) | 23.56 | 1.11 | -4.42
Nc1c2c(nc3c1C(c1ccc(Cl)c(Cl)c1)c1ccc4ccccc4c1O3)CCCC2 (centres undefined) | -10.24 | 4.63 | -2.87
N#Cc1c(N)nc(N2CCCCC2)c(C#N)c1-c1ccccc1 | 2.6 | 1.97 | -31.47
CN1C/C(=C\Br)n2c1c(C#N)cc(C#N)c2=O | 4.89 | 3.61 | -48.49
CCOC(=O)c1c[nH]c2ccc(OC)cc12 | 1.49 | 3.61 | -7.29
Nc1nc(N)c(C=O)c(-c2ccccc2)c1C=O | -1.67 | 9.69 | -7.8
Cc1cc(Br)cc(C)c1NC=C(C#N)C#N | -18.28 | 1.62 | -6.77
O=C(Cc1c[nH]c2ccccc12)NNCCc1ccccc1 | 0.81 | 1.99 | -0.59
CN1C/C(=C\Cl)n2c1c(C#N)c(-c1ccccc1)c(C#N)c2=O | 4.05 | 3.56 | -47.27
Cc1ccc2nc(Cl)c(/C=N/N)cc2c1 | 10.01 | 15.7 | -3.85
CC1Cc2c(Cl)nc3nc4c(c(N)c3c2NC1=O)CCCC4 (centres undefined) | 8.15 | 2.83 | -81.78
C#CCN(C)c1nc(NC2CCN(Cc3ccccc3)CC2)c(C#N)c(-c2ccccc2)c1C#N | -4.36 | 3.34 | -29.11
N#Cc1c(N)nc(S)c(C#N)c1-c1ccccc1 | 24.85 | 0.7 | 1.04
Cl.NC1(C(=O)O)CC1c1cccc(Cl)c1 (centres undefined) | 18.53 | 2.81 | -0.59

SMILES | Inhibition (Klebsiella pneumoniae) [%] | Inhibition (Candida albicans) [%] | Inhibition (Cryptococcus neoformans) [%]
Cc1n[nH]c2c1C(c1ccc([N+](=O)[O-])cc1)C(C#N)=C(N)O2 (centres undefined) | -7.74 | 3.15 | -4.51
CCOC(=O)c1c(C)nc(NC2CCN(Cc3ccccc3)CC2)c(C#N)c1-c1ccccc1 | 11.42 | 3.26 | -46.25
C#CCNc1ncccn1 | 20.12 | 2.79 | -63.47
COc1ccc2c(c1)cc(/C=C/[N+](=O)[O-])n2C | 9.01 | 2.82 | 4.17
CCCC(C)NNC(=O)c1cc2ccccc2[nH]1 (centres undefined) | -0.18 | 0.67 | -3.77
O=C(N/N=C/c1ccc([N+](=O)[O-])cc1)c1cc2ccccc2[nH]1 | 7.41 | 0.87 | -3.37
CC(C)(C)OC(=O)Nc1ccc(Br)cn1 | 23.74 | 1.83 | -55.05
Cc1ccccc1-c1c(C=N)c(N)nc2c1S(=O)(=O)OC2(C)C | 10.81 | -0.01 | -3.14
C/C=C(/C#N)C(=O)OC | 5.34 | -0.41 | -2.55
NOC(=O)C1CCN(Cc2ccccc2)CC1 | 4.34 | 1.62 | -5.93
COC1=C(C#N)CCC(=O)N1 | 12.74 | 0.89 | -77.28
N#Cc1cccnc1N | 16.36 | 1.57 | -34.57
CCOC(N)=CC#N | -6.69 | 0.84 | -10.57
CCOC(=O)C1=C(C)Oc2nc3c(c(N)c2C1c1nccn1C)CCCCC3 (centres undefined) | 6.14 | 3.82 | -4.74
C#CCN(C)c1nc(NCC2CCN(Cc3ccccc3)CC2)c(C#N)c(-c2ccccc2)c1C#N.Cl | 9.81 | -0.67 | 16.69
CCCCCCC(C)NNC(=O)c1cc2ccccc2[nH]1 (centres undefined) | -31.72 | 3.47 | -2.85
O=C(Cc1ccccc1)N/N=C/c1c[nH]c2ccccc12 | 20.21 | 3.09 | -2.34
COc1ccccc1C1C(C#N)=C(N)Oc2[nH]nc(C)c21 (centres undefined) | 0.76 | 2.02 | -7.07
Cl.Nc1c2c(nc3c1C(c1ccccc1)c1c(ccc4ccccc14)O3)CCCC2 (centres undefined) | 8.19 | 1.33 | -0.7

— ChEMBL document CHEMBL4513135, “CO-ADD screening of IQOG CSIS (Spain) compounds”
